Cav32 inh – inhibitors of human Cav3.2 T-type calcium channel; Cav3.2-expressing cells, Fluo-4 calcium fluorescence FDSS; active compounds read low; B-score at 10 µM; actives 4% (n = 100,000); AID 449739;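 active = single-dose well whose peak fluorescence ratio is a statistical outlier from its plate by either plate-standardised score or position-corrected B-score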
CYP2C9 inhib – human CYP2C9 inhibition; P11712; CYP2C9 Supersomes, luciferin-H conversion, luminescence; inhibition, % at 5 µM; actives 20% (n = 96,000); AID 777;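 active = blocking of liver enzyme CYP2C9 beyond about 50% at 5 µM, limit read from the data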
CYP2C19 inhib – inhibitors of human CYP2C19; actives 21% (n = 96,000); CYP2C19 Supersomes, luciferin-H EGE luminescence, 30 min; inhibition, % at 5 µM;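 active = CYP2C19 inhibition above a set limit at 5 µM in the primary screen, cut at about 50% in these data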;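 note: plate controls were negative control wells for no effect and 2.5 mM tranylcypromine positive control for full effect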
Target sequence (P33261 whole entry, looked up): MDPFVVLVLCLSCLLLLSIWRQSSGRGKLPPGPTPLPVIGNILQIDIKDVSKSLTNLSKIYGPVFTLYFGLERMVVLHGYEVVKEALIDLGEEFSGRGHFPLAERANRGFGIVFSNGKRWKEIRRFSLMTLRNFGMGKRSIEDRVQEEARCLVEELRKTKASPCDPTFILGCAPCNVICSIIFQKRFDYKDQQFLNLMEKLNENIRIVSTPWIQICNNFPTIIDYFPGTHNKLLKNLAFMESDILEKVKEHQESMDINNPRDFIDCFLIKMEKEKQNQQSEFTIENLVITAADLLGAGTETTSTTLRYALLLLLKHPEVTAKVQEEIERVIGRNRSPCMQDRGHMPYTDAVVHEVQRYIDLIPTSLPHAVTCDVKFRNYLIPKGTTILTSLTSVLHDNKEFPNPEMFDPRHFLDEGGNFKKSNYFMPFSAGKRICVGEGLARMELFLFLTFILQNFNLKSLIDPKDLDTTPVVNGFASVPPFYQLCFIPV
CYP2C19 activ – activators of human cytochrome P450 2C19; activation factor at 5 µM; recombinant CYP2C19, luciferin-H EGE luminescence; active compounds read high; 0 = fully inhibited enzyme, 1 = untreated enzyme; P33261; AID 1025; 96,000 tested, under 10 active;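 active = activation factor of at least 2 at 5 µM in the primary screen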;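 note: 0 = wells with 2.5 mM tranylcypromine and 1 = vehicle-only wells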
CYP2C9 activ – increases human cytochrome P450 2C9 activity | actives 1.4% (n = 96,000) | AID 1024 | activation factor at 5 µM | recombinant CYP2C9, luciferin-H conversion, luminescence; active compounds read high; factor 1 = untreated enzyme, 0 = blocked | P11712;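 active = activation factor of 2 or more for CYP2C9 at a 5 µM dose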;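 note: 0 = sulfaphenazole-blocked wells and 1 = vehicle-only wells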
Active calls of the source: *; / = not tested or not shown. Compounds with a hit are over-represented: about 27% of the library has one in this group of screens.

SMILES	Cav32 inh	CYP2C9 inhib	CYP2C19 inhib	CYP2C19 activ	CYP2C9 activ
CC[C@@H](C)[C@@H](C(=O)N1CCNCC1)n1cc(CCC(=O)O)nn1	-0.048	/	/	/	/
O=c1oc2ccccc2cc1NCc1ccccc1O	-5.2*	22	59*	0.4	0.8
Cc1ccc(C(=O)NCC2CCCO2)cc1N1CCCC1=O (stereo not given)	-1	-6	-4	1	1.1
CC(C)Oc1ccc(N2CC(C(=O)Nc3ccc(N4CCOCC4)cc3)CC2=O)cc1 (stereo not given)	-0.076	/	/	/	/
COc1ccc(-c2nnc(-c3ccc(N)cc3)o2)cc1	0.2	77*	8	0.9	0.2
COc1cccc(CNc2cnc3ccccc3c2)c1O	-4.5*	/	/	/	/
O=C1CN(C(=O)COC(=O)CCSc2ccccc2Cl)c2ccccc2N1	0.78	-30	22	0.8	1.3
Cc1cc(C)nc(NC(=O)CSc2nc3ccccc3s2)n1	-1.3	3	28	0.7	1
Cc1[nH]nc2c1C(c1ccc(-c3ccccc3C#N)o1)C(C#N)=C(N)O2 (stereo not given)	-4.4*	93*	68*	0.3	0.1
CCCCCCOC(=O)c1ccc(NC(=O)c2cc(OC)c(OC)c(OC)c2Br)cc1	-2.1	64*	44	0.6	0.4
Cc1sc2c(=O)n3c(nc2c1C(=O)NC1CCCCC1)CCCCC3	-1.1	96*	84*	0.2	0
COCCOc1cc(-n2ccnc2SC)c(Cl)cc1Cl	0.53	14	68*	0.3	0.9
CCC(C)C(=O)Nc1nc(C)c(-c2csc(Nc3cc(OC)ccc3OC)n2)s1 (stereo not given)	-0.0035	75*	21	0.8	0.3
Cc1cc(C)cc(NC(=O)CSc2nc3ccncc3[nH]2)c1	1.3	76*	63*	0.4	0.2
Cc1ccc(Cn2ccc(NC(=O)c3c(-c4ccccc4Cl)noc3C)n2)cc1	-5.5*	52*	25	0.7	0.5
COc1ccc(-c2cc(CCCC(=O)NCCc3cc(OC)ccc3OC)no2)cc1	/	66*	57*	0.4	0.3
C=CCN(CC=C)S(=O)(=O)c1ccc2nsnc2c1	-0.54	4	49	0.5	1
O=C(NCCc1ccc(Cl)cc1)C1CCC(=O)N1Cc1ccc(F)cc1 (stereo not given)	-0.19	66*	73*	0.3	0.3
Cc1nn(CCc2n[nH]c(=S)n2C2CCCCC2)c(C)c1Br	-0.1	10	47	0.5	0.9
CC(C)c1ccc(NC(=O)C2C3C=CC4(CN(CCCN5CCOCC5)C(=O)C24)O3)cc1 (stereo not given)	-3.2	-25	7	0.9	1.3
CCN(CC)S(=O)(=O)c1ccc(-c2nnc3sc4cccc(C)c4n23)cc1	1.8	78*	72*	0.3	0.2
COc1cc(C(=O)Nc2ccccc2-c2nnn(CC(N)=O)n2)cc(OC)c1OC	-0.029	78*	-17	1.2	0.2
CCn1cc(C(=O)OCC(=O)Nc2cccc(S(=O)(=O)N3CCOCC3)c2)c(=O)c2ccc(C)nc21	-0.69	67*	37	0.6	0.3
CCOc1ccc2nc(NC(=O)C3CCCN(S(=O)(=O)c4cccc5nonc45)C3)sc2c1 (stereo not given)	-0.02	10	24	0.8	0.9
Cc1ccc(-n2c(SCC(=O)OC(C)C)nnc2-c2ccco2)cc1	-0.93	-130	23	0.8	2.3*
SMILES	Cav32 inh	CYP2C9 inhib	CYP2C19 inhib	CYP2C19 activ	CYP2C9 activ
CC(C)(C)C1=Nn2c(nnc2-c2ccccc2F)SC1	0.24	43	78*	0.2	0.6
O=C(CSc1nccn1-c1ncc(C(F)(F)F)cc1Cl)c1ccc(Br)cc1	-1.6	62*	93*	0.1	0.4
COc1ccc(Cn2nnnc2C(CC(C)C)N2CCN(c3ccccc3)CC2)cc1 (stereo not given)	-3.6	65*	74*	0.3	0.4
Cc1cc(-c2csc(N)n2)c(C)n1CCC(C)C	-0.41	81*	95*	0	0.2
O=C(Nc1ccccc1Cc1ccccc1)C1CC(=O)N(c2ccc3c(c2)OCCO3)C1 (stereo not given)	-1.1	76*	64*	0.4	0.2
CCCC(c1nnnn1Cc1ccco1)N1CCN(c2cc(Cl)ccc2C)CC1 (stereo not given)	-6.9*	60*	42	0.6	0.4
N#Cc1cc2sc3nc4ccccc4n3c2cc1C#N	-0.013	9	-12	1.1	0.9
CCN(CC)c1ccc(-c2nnc(SCC(=O)Nc3ccccc3C#N)n2-c2ccccc2)cc1	-2.4	74*	52*	0.5	0.3
CS(=O)(=O)N(CC(=O)N1CCc2ccccc2C1)Cc1ccc(Cl)cc1	-2.7	85*	88*	0.1	0.2
Cc1ccc(NC(=O)N2CCC(NC(=O)C(C)(C)C)CC2)cc1	1.2	4	6	0.9	1
CC(=O)Nc1nonc1NC(=O)CSC1=NCCS1	-0.058	5	11	0.9	1
Cc1ccc(Cn2c3ccccc3c3cn[nH]c(=O)c32)cc1	0.39	18	-1	1	0.8
O=C(CSc1nnc(-c2ccc(O)cc2)n1Cc1ccco1)c1ccccc1	0.92	50*	38	0.6	0.5
COc1ccccc1C(=O)n1nc(-c2ccco2)nc1N	/	11	57*	0.4	0.9
CC(C)c1ccc(NC(=O)C(c2ccccc2)N2CCN(C(=O)c3ccco3)CC2)cc1 (stereo not given)	-2.7	40	4	1	0.6
CCNc1ccc2noc3c2c1C(=O)c1ccccc1-3	-1.4	/	/	/	/
O=C(CSc1nc2ncc(Br)cc2[nH]1)Nc1ccc2c(c1)OCO2	/	96*	72*	0.3	0
CNC(=O)CSc1nnc(-c2ccco2)n1-c1ccccc1OC	-0.21	10	12	0.9	0.9
Cc1onc(-c2ccccc2Cl)c1C(=O)Nc1nnc(-c2ccc(Cl)cc2Cl)s1	-1.6	66*	4	1	0.3
O=c1c2ccccc2c(-c2ccccc2)nn1Cc1c(Cl)cccc1Cl	-0.82	22	3	1	0.8
O=C(CN1C(=O)CSC1=O)Nc1ccc(N2CCOCC2)cc1	-0.025	-17	-25	1.2	1.2
Cc1ccc(-c2noc(CSc3nnc(-c4ccncc4)n3-c3ccc(C)cc3)n2)cc1	-3	84*	86*	0.1	0.2
O=C(Cc1ccccc1)NC(Nc1ccccc1)C(Cl)(Cl)Cl (stereo not given)	-4.2*	73*	82*	0.2	0.3
Cc1ccc(OC(=O)CCC(=O)OCCCC(F)(F)C(F)(F)F)cc1	0.45	-7	-14	1.1	1.1
O=C(O)C1(P(=O)(c2ccccc2)c2ccccc2)CCC1	0.34	1	-3	1	1
SMILES	Cav32 inh	CYP2C9 inhib	CYP2C19 inhib	CYP2C19 activ	CYP2C9 activ
CCCC1=[N+](CC)CCn2c(C)ccc21	-0.067	-16	-9	1.1	1.2
O=C(Cn1c(=O)c2c(ncn2C2CCCC2)n(Cc2ccccc2)c1=O)N1CCc2ccccc21	-4.4*	13	11	0.9	0.9
CS(=O)(=O)N(CC(=O)N1CCN(c2ccccc2)CC1)Cc1ccc(Cl)cc1	-2.2	13	13	0.9	0.9
CN(C)C(=O)N1CCC(C(=O)NCc2ccccc2Cl)CC1	-1.4	-38	6	0.9	1.4
CN(C)c1ccc(C(=O)c2ccccc2)cc1	/	-9	88*	0.1	1.1
O=C(/C=C/c1ccc(O)cc1)c1c(O)cc(O)cc1O	1.1	/	/	/	/

Source: PubChem BioAssay (several laboratories)
